# Laboratory results from PubChem BioAssay (EPA / NIEHS).
# Where “and” joins values, the source holds several entries; their conditions need not be identical. Equal values may be shown once. Results filed as inconclusive are left out. Calls of active or inactive are those of the source. The calls were made as follows: active = hit-call score of the fitted dose curve at least 0.9, where 1 is the maximum; inconclusive = response in the unintended direction; inactive = score below 0.9.
# Target: rat Peripheral-type Benzodiazepine Receptor (PBR), Tspo (gene 24230) (UniProt P16257)
# Sequence (P16257 whole entry, looked up): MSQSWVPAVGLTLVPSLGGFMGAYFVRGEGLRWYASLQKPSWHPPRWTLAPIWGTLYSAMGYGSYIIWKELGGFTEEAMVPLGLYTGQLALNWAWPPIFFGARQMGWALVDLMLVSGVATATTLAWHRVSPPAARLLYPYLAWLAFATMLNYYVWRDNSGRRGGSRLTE
# Assay: NVS_MP_rPBR: NovaScreen (NVS) Membrane Protein Assay for rat Peripheral-type Benzodiazepine Receptor (PBR) (AID 2283335)
# Protocol: NVS_MP_rPBR is a biochemical, single-readout assay that uses extracted gene-proteins from Rat kidney membranes in a tissue-based cell-free assay. Measurements were taken 1 hour after chemical dosing in a 48-well plate.NVS_MP_rPBR is one of one assay component(s) measured or calculated from the NVS_MP_rPBR assay. It is designed to make measurements of radioligand binding, a form of binding reporter, as detected with scintillation counting signals by Filter-based radiodetection technology.Data from the assay component NVS_MP_rPBR was analyzed into 1 assay endpoint. This assay endpoint, NVS_MP_rPBR, was analyzed in the positive analysis fitting direction relative to DMSO as the negative control and baseline of activity. Using a type of binding reporter, loss-of-signal activity can be used to understand changes in the binding as they relate to the gene Tspo. Furthermore, this assay endpoint can be referred to as a primary readout, because the performed assay has only produced 1 assay endpoint. To generalize the intended target to other relatable targets, this assay endpoint is annotated to the transporter intended target family, where the subfamily is cholesterol transporter.
# Binding assays used specific radioligands (tritiated, iodinated) with non-radioactive competitive displacement ligands in agonist or antagonist protocols (as indicated) and various reference compounds and inhibitors to titrate specific binding to receptors and transporters. Most enzyme assays (CYPs, kinases, phosphatases, proteases, HDACs) used recombinant protein and specific substrates (fluorescence mostly, some colorimetric and radioactive) and inhibitors, followed by a biochemical separation of substrate and product. All assays for the biochemical HTS were initially run in duplicate at a single concentration (10 uM for CYP450 assays and 25 uM for all others). […] Each assay was run with positive and negative controls, and concurrent controls on every plate. The follow-up (secondary) screen tested active chemical-pairs in concentration series, as well as a few additional assays not tested in the primary screen, some selected negative inactives, and several cases re-run in the concentration series for confirmatory purposes.
SMILES,outcome,AC50
CCOP(=O)(OCC)Oc1ccc([N+](=O)[O-])cc1,inactive,
CNC(=O)Oc1cc(C)c(SC)c(C)c1,,11.7 µM (active)
CC(C)CCCCCCCOP(=O)(Oc1ccccc1)Oc1ccccc1,,2.91 µM (active)
CCCOC(=O)c1ccccc1C(=O)OCCC,inactive,
O=S(=O)(c1ccccc1)c1ccccc1,,8.45 µM (active)
CCc1cccc(C)c1N(C(=O)CCl)[C@@H](C)COC,,4.35 µM (active)
c1ccc(Nc2ccc3ccccc3c2)cc1,,25 µM (active)
CC1(C)[C@H](C(=O)O[C@H](C#N)c2cccc(Oc3ccccc3)c2)[C@@H]1C=C(Br)Br,,15 µM (active)
Cc1ccc(OP(=O)(Oc2ccc(C)cc2)Oc2ccc(C)cc2)cc1 (tested in a mixture with another compound),,150 nM (active) and 5.34 µM (active)
CC(C)COP(=O)(OCC(C)C)OCC(C)C,,19.2 µM (active)
